Consider 16 sequences from paper PMC8384837, “Expanding the binding specificity for RNA recognition by a PUF domain”.

Changes are numbered by the printed parent chain.

Common to all, as to experiment: yeast three-hybrid, YBZ-1, SC-Leu-His + 0.5 mM 3-AT, 4 days
Common to all, as to settings: tags: N-Gal4 AD-HA kept; label: inside an RPR1-promoter hybrid RNA with tandem MS2 sites; ssRNA

One test addresses PUM1 PUF domain R5-KGG (Homo sapiens, UniProt Q14671 828-1176, C1007K;R1008G;Q1011G). In short, it runs like this:
(§1)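 The interaction score is the log change in how often each variant appears, from input to selection. Frequencies came from PCR-amplified, Illumina-sequenced repeat regions of Pumilio-1 PUF domain libraries grown in strain YBZ-1 (LexA–MS2 coat fusion, HIS3 reporter) alongside matching RNA elements. Input plates were SC-Leu and selection plates were SC-Leu-His + 0.5 mM 3-AT, each for four days, and the log2 calculation used a pseudocount of 1 where a variant was absent.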

For the next test, the target named is PUM1 PUF domain R5-RCR (Homo sapiens, UniProt Q14671 828-1176, C1007R;R1008C;Q1011R). The gist of the method:
as §1

Another test has as its target PUM1 PUF domain R3-FFA (Homo sapiens, UniProt Q14671 828-1176, C935F;R936F;Q939A). In short, it runs like this:
as §1

The target in the next test is PUM1 PUF domain R3-ARR (Homo sapiens, UniProt Q14671 828-1176, C935A;Q939R). In short, it runs like this: as §1
The target of a further test is PUM1 PUF domain R4-PFR (Homo sapiens, UniProt Q14671 828-1176, N971P;H972F;Q975R). The gist of the method: as §1
The next test deals with PUM1 PUF domain R3-LRM (Homo sapiens, UniProt Q14671 828-1176, C935L;Q939M). The gist of the method:
as §1

Another test deals with PUM1 PUF domain R5-KNC (Homo sapiens, UniProt Q14671 828-1176, C1007K;R1008N;Q1011C). The gist of the method: as §1
Another test addresses PUM1 PUF domain R5-GFL (Homo sapiens, UniProt Q14671 828-1176, C1007G;R1008F;Q1011L). In short, it runs like this: as §1
The target of another test is PUM1 PUF domain R7-KFF (Homo sapiens, UniProt Q14671 828-1176, S1079K;N1080F;E1083F). The gist of the method: as §1
The target of a further test is PUM1 PUF domain R7-GVN (Homo sapiens, UniProt Q14671 828-1176, S1079G;N1080V;E1083N). In short, it runs like this: as §1
For the next test, the target named is PUM1 PUF domain R1-RAQ (Homo sapiens, UniProt Q14671 828-1176, S863R;R864A). The gist of the method:
as §1

The target in a further test is PUM1 PUF domain R8-RFN (Homo sapiens, UniProt Q14671 828-1176, N1122R;Y1123F;Q1126N). The gist of the method:
as §1

Another test concerns the target T1, PUM1 PUF domain R6-HYS (Homo sapiens, UniProt Q14671 828-1176, N1043H;Q1047S).
T1 sequence: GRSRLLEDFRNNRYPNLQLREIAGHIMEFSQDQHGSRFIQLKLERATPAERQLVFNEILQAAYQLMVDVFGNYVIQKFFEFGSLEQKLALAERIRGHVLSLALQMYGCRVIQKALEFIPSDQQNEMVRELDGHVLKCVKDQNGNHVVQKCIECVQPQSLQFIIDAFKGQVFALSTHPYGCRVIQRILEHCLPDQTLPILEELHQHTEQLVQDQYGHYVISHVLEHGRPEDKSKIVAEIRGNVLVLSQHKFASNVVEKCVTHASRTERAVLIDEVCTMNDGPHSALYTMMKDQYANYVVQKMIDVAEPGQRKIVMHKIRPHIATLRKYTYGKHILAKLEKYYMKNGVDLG
In short, it runs like this: as §1

The target of another test is PUM1 PUF domain R4-NFQ (Homo sapiens, UniProt Q14671 828-1176, H972F). In short, it runs like this:
as §1

In a further test the target is PUM1 PUF domain R8-TWN (Homo sapiens, UniProt Q14671 828-1176, N1122T;Y1123W;Q1126N). The gist of the method: as §1
Another test addresses PUM1 PUF domain R1-KVE (Homo sapiens, UniProt Q14671 828-1176, S863K;R864V;Q867E). The gist of the method:
as §1

In another test the target is PUM1 PUF domain R1-VWK (Homo sapiens, UniProt Q14671 828-1176, S863V;R864W;Q867K). The gist of the method: as §1
The next test has as its target PUM1 PUF domain R1-NIS (Homo sapiens, UniProt Q14671 828-1176, S863N;R864I;Q867S). In short, it runs like this:
as §1

For a further test, the target named is PUM1 PUF domain R1-RHV (Homo sapiens, UniProt Q14671 828-1176, S863R;R864H;Q867V). The gist of the method:
as §1

For another test, the target named is T2, PUM1 PUF domain R6-RWT (Homo sapiens, UniProt Q14671 828-1176, N1043R;Y1044W;Q1047T).
T2 sequence: T1 sequence with H216R, Y217W, S220T
The gist of the method:
as §1

Sequence of PUM1 PUF domain R1-RAQ (Q14671 828-1176 S863R/R864A): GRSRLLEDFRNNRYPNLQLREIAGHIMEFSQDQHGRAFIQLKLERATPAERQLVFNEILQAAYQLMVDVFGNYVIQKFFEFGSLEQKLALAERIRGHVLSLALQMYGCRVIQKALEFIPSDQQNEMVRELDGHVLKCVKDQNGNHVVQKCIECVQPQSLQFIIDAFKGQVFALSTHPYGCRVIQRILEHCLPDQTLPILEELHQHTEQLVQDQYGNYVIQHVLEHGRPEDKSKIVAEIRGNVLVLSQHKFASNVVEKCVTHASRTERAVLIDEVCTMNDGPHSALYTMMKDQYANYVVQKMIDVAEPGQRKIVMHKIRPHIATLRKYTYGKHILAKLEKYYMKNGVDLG
Sequence of PUM1 PUF domain R8-RFN (Q14671 828-1176 N1122R/Y1123F/Q1126N): as the sequence (Q14671 828-1176 S863R/R864A) above, with R36S, A37R, N295R, Y296F, Q299N counted along it
Sequence of PUM1 PUF domain R1-KVE (Q14671 828-1176 S863K/R864V/Q867E): as the sequence (Q14671 828-1176 S863R/R864A) above, with R36K, A37V, Q40E counted along it
Sequence of PUM1 PUF domain R3-FFA (Q14671 828-1176 C935F/R936F/Q939A): as the sequence (Q14671 828-1176 S863R/R864A) above, with R36S, A37R, C108F, R109F, Q112A counted along it
Sequence of PUM1 PUF domain R5-KGG (Q14671 828-1176 C1007K/R1008G/Q1011G): as the sequence (Q14671 828-1176 S863R/R864A) above, with R36S, A37R, C180K, R181G, Q184G counted along it
Sequence of PUM1 PUF domain R4-NFQ (Q14671 828-1176 H972F): as the sequence (Q14671 828-1176 S863R/R864A) above, with R36S, A37R, H145F counted along it
Sequence of PUM1 PUF domain R8-TWN (Q14671 828-1176 N1122T/Y1123W/Q1126N): as the sequence (Q14671 828-1176 S863R/R864A) above, with R36S, A37R, N295T, Y296W, Q299N counted along it
Sequence of PUM1 PUF domain R3-LRM (Q14671 828-1176 C935L/Q939M): as the sequence (Q14671 828-1176 S863R/R864A) above, with R36S, A37R, C108L, Q112M counted along it
Sequence of PUM1 PUF domain R1-NIS (Q14671 828-1176 S863N/R864I/Q867S): as the sequence (Q14671 828-1176 S863R/R864A) above, with R36N, A37I, Q40S counted along it
Sequence of PUM1 PUF domain R1-VWK (Q14671 828-1176 S863V/R864W/Q867K): as the sequence (Q14671 828-1176 S863R/R864A) above, with R36V, A37W, Q40K counted along it

For “GGCUAGAACUAGUGGAUCCCCCGGCGCCCGGCGGCUCGAGCCCGGGUAAGUGUCAAUAGUCUGCAUGCCGCCGGGCGCCAUGCCUGCAGGUCGACUCUAGAAAACAUG”, the binding signal is 2.89 log2 enrichment (interaction score) with PUM1 PUF domain R5-KGG and 3.99 log2 enrichment (interaction score) in the test with PUM1 PUF domain R5-RCR.
For the sequence “GGCUAGAACUAGUGGAUCCCCCGGCGCCCGGCGGCUCGAGCCCGGGUAAGUGUAAUUAGUCUGCAUGCCGCCGGGCGCCAUGCCUGCAGGUCGACUCUAGAAAACAUG”, the binding signal is 4.46 log2 enrichment (interaction score) with PUM1 PUF domain R3-FFA and 3.37 log2 enrichment (interaction score) in the test with PUM1 PUF domain R3-ARR.
On to “GGCUAGAACUAGUGGAUCCCCCGGCGCCCGGCGGCUCGAGCCCGGGUAAGUGUACAUAGUCUGCAUGCCGCCGGGCGCCAUGCCUGCAGGUCGACUCUAGAAAACAUG”, for which the binding signal with PUM1 PUF domain R4-PFR is 6.57 log2 enrichment (interaction score).
As to “GGCUAGAACUAGUGGAUCCCCCGGCGCCCGGCGGCUCGAGCCCGGGUAAGUGUAAGUAGUCUGCAUGCCGCCGGGCGCCAUGCCUGCAGGUCGACUCUAGAAAACAUG”, the binding signal in the test with PUM1 PUF domain R3-FFA is 8.18 log2 enrichment (interaction score); with PUM1 PUF domain R3-LRM, 3.32 log2 enrichment (interaction score); in the test with PUM1 PUF domain R3-ARR, 1.41 log2 enrichment (interaction score).
“GGCUAGAACUAGUGGAUCCCCCGGCGCCCGGCGGCUCGAGCCCGGGUAAGUGUUAAUAGUCUGCAUGCCGCCGGGCGCCAUGCCUGCAGGUCGACUCUAGAAAACAUG”: the binding signal was 2.27 log2 enrichment (interaction score) in the test with PUM1 PUF domain R5-KGG, 4.22 log2 enrichment (interaction score) with PUM1 PUF domain R5-KNC, 5.05 log2 enrichment (interaction score) with PUM1 PUF domain R5-GFL and 2.8 log2 enrichment (interaction score) with PUM1 PUF domain R5-RCR.
Take “GGCUAGAACUAGUGGAUCCCCCGGCGCCCGGCGGCUCGAGCCCGGGUAAGUGUGAAUAGUCUGCAUGCCGCCGGGCGCCAUGCCUGCAGGUCGACUCUAGAAAACAUG”: in the test with PUM1 PUF domain R5-GFL, the binding signal was 1.77 log2 enrichment (interaction score).
Take “GGCUAGAACUAGUGGAUCCCCCGGCGCCCGGCGGCUCGAGCCCGGGUAAGUAUAAAUAGUCUGCAUGCCGCCGGGCGCCAUGCCUGCAGGUCGACUCUAGAAAACAUG”: in the test with PUM1 PUF domain R7-KFF, the binding signal was 3.16 log2 enrichment (interaction score).
Regarding “GGCUAGAACUAGUGGAUCCCCCGGCGCCCGGCGGCUCGAGCCCGGGUAAGUCUAAAUAGUCUGCAUGCCGCCGGGCGCCAUGCCUGCAGGUCGACUCUAGAAAACAUG”, the binding signal in the test with PUM1 PUF domain R7-KFF is 2.82 log2 enrichment (interaction score).
With “GGCUAGAACUAGUGGAUCCCCCGGCGCCCGGCGGCUCGAGCCCGGGUAAGUUUAAAUAGUCUGCAUGCCGCCGGGCGCCAUGCCUGCAGGUCGACUCUAGAAAACAUG”, in the test with PUM1 PUF domain R7-GVN, the binding signal is 3.93 log2 enrichment (interaction score).
Regarding “GGCUAGAACUAGUGGAUCCCCCGGCGCCCGGCGGCUCGAGCCCGGGUAAGUGUAAAUGGUCUGCAUGCCGCCGGGCGCCAUGCCUGCAGGUCGACUCUAGAAAACAUG”, in the test with PUM1 PUF domain R1-RAQ, the binding signal is 1.23 log2 enrichment (interaction score).
Take “GGCUAGAACUAGUGGAUCCCCCGGCGCCCGGCGGCUCGAGCCCGGGUAAGUGUAAAUAGUCUGCAUGCCGCCGGGCGCCAUGCCUGCAGGUCGACUCUAGAAAACAUG”: the binding signal is 2.38 log2 enrichment (interaction score) with PUM1 PUF domain R8-RFN; 3.52 log2 enrichment (interaction score) with PUM1 PUF domain R6-HYS; 3.65 log2 enrichment (interaction score) with PUM1 PUF domain R5-GFL; 2.49 log2 enrichment (interaction score) with PUM1 PUF domain R3-ARR; 1.61 log2 enrichment (interaction score) with PUM1 PUF domain R4-PFR.
Take “GGCUAGAACUAGUGGAUCCCCCGGCGCCCGGCGGCUCGAGCCCGGGUAAGUGUAUAUAGUCUGCAUGCCGCCGGGCGCCAUGCCUGCAGGUCGACUCUAGAAAACAUG”: the binding signal with PUM1 PUF domain R4-NFQ was 2.34 log2 enrichment (interaction score); in the test with PUM1 PUF domain R4-PFR, 4.81 log2 enrichment (interaction score).
With “GGCUAGAACUAGUGGAUCCCCCGGCGCCCGGCGGCUCGAGCCCGGGUAAGCGUAAAUAGUCUGCAUGCCGCCGGGCGCCAUGCCUGCAGGUCGACUCUAGAAAACAUG”, the binding signal with PUM1 PUF domain R8-TWN is 2.51 log2 enrichment (interaction score); in the test with PUM1 PUF domain R8-RFN, 2.57 log2 enrichment (interaction score).
Turning to “GGCUAGAACUAGUGGAUCCCCCGGCGCCCGGCGGCUCGAGCCCGGGUAAGUGUAAAUUGUCUGCAUGCCGCCGGGCGCCAUGCCUGCAGGUCGACUCUAGAAAACAUG”, the binding signal in the test with PUM1 PUF domain R1-RAQ was 2.71 log2 enrichment (interaction score); with PUM1 PUF domain R1-KVE, 3.9 log2 enrichment (interaction score); with PUM1 PUF domain R1-VWK it was 3.24 log2 enrichment (interaction score); with PUM1 PUF domain R1-NIS it was 6.67 log2 enrichment (interaction score); in the test with PUM1 PUF domain R1-RHV, 2.89 log2 enrichment (interaction score).
Consider “GGCUAGAACUAGUGGAUCCCCCGGCGCCCGGCGGCUCGAGCCCGGGUAAGUGUAAAUCGUCUGCAUGCCGCCGGGCGCCAUGCCUGCAGGUCGACUCUAGAAAACAUG”, for which the binding signal with PUM1 PUF domain R1-RAQ was 2.93 log2 enrichment (interaction score); with PUM1 PUF domain R1-KVE it was 3.75 log2 enrichment (interaction score); with PUM1 PUF domain R1-RHV, 1.47 log2 enrichment (interaction score).
With “GGCUAGAACUAGUGGAUCCCCCGGCGCCCGGCGGCUCGAGCCCGGGUAAGUGAAAAUAGUCUGCAUGCCGCCGGGCGCCAUGCCUGCAGGUCGACUCUAGAAAACAUG”, the binding signal with PUM1 PUF domain R6-RWT is 3.03 log2 enrichment (interaction score).
